# The list is not random: actives were taken first. Their share in the collection is about 0.9%.
# CDC25B-CDK2 inh = primary biochemical HTRF screen for blockers of M-phase inducer phosphatase 2 binding to CDK2/cyclin A. P30305+P24941. HTRF CDC25B-CDK2/CyclinA binding, anti-His/anti-Flag; stronger effect = higher value. z-score (no concentration beside the values). 94,000 compounds, 0.72% hits; in the data active = z-score above about 3.2
# TAR Tat displ = TAR RNA-Tat peptide displacers, HIV-1, primary screen, biochemical, FRET, FAM/TAMRA-labeled Tat | HIV-1 TAR RNA, Tat peptide displacement FRET; stronger effect = higher value | z-score (no concentration beside the values) | 100,000 compounds, 0.6% hits | AID 1259389, 2018; active = z-score of 3 or more in at least 2 runs
# Active calls of the source: *; / = no result shown.
SMILES,CDC25B-CDK2 inh,TAR Tat displ
COC(=O)Cn1c2ccc(Cl)cc2c2nc3ccccc3nc21,19*,0.17
O=C1CC(c2ccc(O)c(O)c2)c2c(nc(SCc3ccccc3)[nH]c2=O)N1 (stereo not given),2.6,17*
CCOC(=O)c1c(C)[nH]c(C)c1S(=O)(=O)N1CCCC(C(=O)NCc2cccs2)C1 (stereo not given),/,0.78
Cc1sc2ncn(CC(=O)N3CCCC3)c(=O)c2c1S(=O)(=O)N1CCCCC1,0.27,/
O=C1c2c(O)cccc2Cc2cccc(O)c21,/,25*
COCCNC(=O)Nc1ccc2nc(NS(C)(=O)=O)sc2c1,/,0.39
Cc1onc(-c2ccccc2)c1NC(=O)Nc1ccccc1N1CCOCC1,-1.6,/
Cc1ccc(C2CC(=O)N3CN(c4ccc(CCO)cc4)CSC3=C2C#N)cc1 (stereo not given),7.1*,-0.54
c1coc(C2Oc3ccccc3C3CC(c4cccs4)=NN32)c1 (stereo not given),-1.5,/
CC1CCCC(NC(=O)c2ccc(CSc3nc4ccncc4[nH]3)cc2)C1C (stereo not given),-0.72,-0.41
Cn1nnnc1SCCCNCc1cccnc1,-1.9,2
CCS(=O)(=O)N1CCCc2ccc(NS(=O)(=O)c3ccc(Br)cc3)cc21,/,-0.71
Cc1sc2ncn(CC(=O)N3CCOCC3)c(=O)c2c1S(=O)(=O)N1CCOCC1,-1.5,2.3
Cc1nn(-c2nc3ccccc3[nH]2)c2c1C(c1ccc(C(=O)O)cc1)CC(=O)N2 (stereo not given),/,25*
O=C(NCCCN1CCc2ccccc2C1)C1CCN(c2nc3ccccc3n3cccc23)CC1,/,1.6
Nc1ccc2nc(CCC(=O)O)[nH]c2c1,19*,1.1
N#CC1=C2SCN(c3ccccc3)CN2C(=O)CC1c1ccc(Br)cc1 (stereo not given),4*,-4.1
Cc1ccc(C)n1-c1ccc(Cl)cc1C(=O)O,-2.1,14*
COc1ccc(-c2onc(C)c2C)cc1S(=O)(=O)NCCCN1CCCC1,/,-0.15
Cc1ccnc2nc(NC(=O)C3CC3)nn12,-0.77,0.16
Oc1ccc2c(c1)O[C@H](c1ccc(O)c(O)c1)[C@@H](O)C2,/,3.1
COc1cccc(CC2C(=O)Nc3ccccc32)c1 (stereo not given),-0.8,-0.79
CCOc1cccc(-c2nc3c(c(=O)[nH]2)Cc2cc(Br)ccc2O3)c1O,-1.3,4
NC(=O)c1nc(-c2ccc(F)c(F)c2)nc2c1[nH]c(=O)n2-c1ccc(F)cc1,/,1.8
COc1ccc(Cn2cc3c(-c4ccccc4)nnc-3c3cc(OC)c(OC)cc32)cc1,1.5,-5.9
SMILES,CDC25B-CDK2 inh,TAR Tat displ
O=C(Cn1c(=O)n(CCc2ccccc2)c(=O)c2sc3ccccc3c21)NC1CCCC1,2,1.9
CCOCCCN(C)C1CCN(S(=O)(=O)c2ccc3c(c2)CCCC(=O)N3)CC1,/,0
O=c1[nH]nc2c3cc(F)ccc3n(Cc3ccccc3)cc1-2,-1.1,3.2*
O=c1[nH]cc(C(F)(F)F)cc1Cl,-2.6,/
OC(COc1cccc2cccnc12)Cn1c2ccccc2c2ccccc21 (stereo not given),-0.9,-1.6
CN(C)c1cccc2c1c(NC(=O)c1cc(Cl)sc1Cl)nn2C,13*,/
COc1cc(NC(=O)CCc2nnc3ccc(N4CCCCC4)nn23)cc(OC)c1,/,0.28
N[C@H](C(=O)O)[C@H]1C[C@@H]1C(=O)O,7.7*,/
Cc1ccc2c(c1)n(CO)c(=O)n2CO,-0.5,1.4
O=C(COC(=O)c1ccc2nc3c4ccccc4c4ccccc4c3nc2c1)c1ccccc1,-2,/
CC(C)COc1ccc2c(c1)c1c3n2CCNC3CCC1 (stereo not given),-3.1,/
CCCCN(C)CCNS(=O)(=O)c1cc(Br)cc2c1N(C(C)=O)CC2,7.4*,/
Cc1c2c(=O)n(-c3nc4ccccc4s3)nc-2cc(O)n1CCc1cnc[nH]1,-0.36,26*
Cn1c(C(=O)NCc2ccccc2Br)cc2oc3ccccc3c21,10*,-0.04
COc1cccc([C@@H]2Nc3ccc(C(=O)O)cc3[C@@H]3C=CC[C@@H]32)c1OC,0.41,-0.49
O=C(Nc1ccc(Cl)cc1)Nc1c[nH]c(=O)[nH]c1=O,/,0.25
Cc1ccc(C)n1-c1cccc(N)c1,4,-3.2
COc1ccccc1Cn1cc(C(=O)c2ccccc2)c(=O)c2ccccc21,-0.56,0.63
Nc1ccc(N2CCn3c(nc4ccccc43)C2)cc1,13*,-1.7
Cc1cccn2c(=O)c3cc(C(=O)N(C)C4CCCCC4)sc3nc12,0.4,/
CCOC(=O)c1nc2c(c(C)c(C)n2-c2ccccc2)c(=O)[nH]1,1.2,1.1
Cc1cc(SCC(=O)c2ccc(C(C)C)cc2)nc(C)n1,0.43,0.47
COc1ccc(Br)cc1C1CC(=O)N2CN(Cc3ccccc3)CSC2=C1C#N (stereo not given),3.2*,-1.1
CC1CCCN(c2cc(NCc3ccco3)c3c4c(onc24)-c2ccccc2C3=O)C1 (stereo not given),-1.5,-4.4
O=C(CN1C(=O)CCCc2ccccc21)N1CCCC1,/,0.97
SMILES,CDC25B-CDK2 inh,TAR Tat displ
O=C(CCc1nc2sc3c(c2c(=O)[nH]1)CCCCC3)N1CCN(c2cccc(Cl)c2)CC1,/,28*
COc1cccc(C2Nc3cccc4cccc(c34)N2)c1O,0.43,22*
CC(=O)Nc1nn2c(-c3ccco3)nnc2s1,-1.2,1.5
Cc1ccc(-n2cc3c(=O)[nH]cnc3n2)cc1,0.28,3.7
Cc1ccc(CNCCSc2nnnn2-c2ccccc2)cc1,1.3,0.74
C=CCNC(=O)Nc1ccc2nc3c4ccccc4c4ccccc4c3nc2c1,21*,/
CCOC(=O)c1noc2ncnc(N(Cc3ccco3)C3CCCCC3)c12,/,0.48
COc1ccc(C2Nc3cccc4cccc(c34)N2)cc1Br,1.5,26*
CC(=O)N1c2ccc(S(=O)(=O)N3CCCC3)cc2CC1C(=O)NCCC(C)C (stereo not given),/,1.6
CCn1c(SCC(=O)Nc2nc3ccccc3s2)nnc1-c1cc2ccccc2o1,/,1.9
N#Cc1nc(/C=C/c2cccs2)oc1N1CCN(C(=O)c2ccccc2F)CC1,-1.8,0.12
CCOCCCNC(=O)N1CCC(n2nnc3ccccc3c2=O)CC1,/,1.1
NC(N)=NS(=O)(=O)c1ccc(N/C=C\C(=O)c2ccc(F)cc2)cc1,-1.6,/
COc1ccc(Nc2ccc3cc(S(=O)(=O)N4CCCCC4)ccc3n2)cc1Cl,/,-2.6
CC(C)Cn1cc(NC(=O)Nc2cc(F)ccc2F)c2ccccc2c1=O,/,1.1
O=C(CCc1nc2sc3c(c2c(=O)[nH]1)CCCCC3)N1CCN(c2ccc(F)cc2)CC1,/,-0.48
Cc1cc(C)cc(OCC(=O)Oc2ccc(-n3cnnn3)cc2)c1,-0.25,-1
CCN(CC)c1c(S(=O)(=O)c2ccc(OC)cc2)cnc2cc3c(cc12)OCCO3,0.54,-1.2
CC1CCN(c2cc(NCCCC(=O)O)c3c4c(onc24)-c2ccccc2C3=O)CC1,1.2,-4.3
O=C1Cc2cc(S(=O)(=O)NCCC3=CCCCC3)cc3c2N1CCC3,/,0.91
Cc1nonc1NC(=O)Nc1ccncc1,9.2*,-0.99

# Screens deposited in PubChem by Center for Chemical Genomics, University of Michigan.
